Source: PubChem BioAssay (NCATS)
Inconclusive results are not listed. Calls of active or inactive are those of the source. Calls follow the shape of the dose curve; as a rule, active = well fitted curve in the direction sought with a large enough effect; inconclusive = small, poorly fitted or top-dose-only effect, or another doubt; inactive = no such curve, though single readings can be large; an effect the other way counts as inactive or inconclusive.

Columns and labels:
[1] = test system: NIH3T3; assay: qHTS assay to identify novel small-molecules to repurpose for Merkel cell carcinoma treatment (AID 1296009); details: MCC and control cell lines, CellTiter-Glo viability, 72 h; series mostly up to 44.8 µM; also: nearly all actives have a fitted effect of over 60% in size
In short: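 Cell viability measured by CellTiter-Glo following 72 hr compound treatment at 37 degree celsius, with NPC and MIPE libraries tested in 8- and 11-point concentration series.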

[2] = test system: C33A; assay: Primary qHTS to identify gynecologic anti-cancer compounds using libraries of approved drugs and bioactive compounds (AID 1345084); details: Gynecologic cancer cell panel viability, ATPlite luminescence, 48 h; series mostly up to 57.5 µM; also: % is scaled to controls: 0 for no effect and ±100 for the full control effect; nearly all actives have a fitted effect of over 55% in size
In short: (§1)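 Luminescence from the ATPlite ATP-monitoring reagent indicates viable cell number; lower signal means cytotoxicity. Cells received compound 16 h after seeding and were exposed for 48 h across five concentrations.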

[3] = test system: CAOV3; assay: as above; details: Gynecologic cancer cell panel viability, ATPlite luminescence, 48 h; series mostly up to 57.5 µM
In short: as §1

[4] = test system: CASKI; assay: as above; details: Gynecologic cancer cell panel viability, ATPlite luminescence, 48 h; series mostly up to 57.5 µM
In short: as §1

[5] = test system: Es-2; assay: as above; details: Gynecologic cancer cell panel viability, ATPlite luminescence, 48 h; series mostly up to 57.5 µM
In short: as §1

[6] = test system: HeLa; assay: as above; details: Gynecologic cancer cell panel viability, ATPlite luminescence, 48 h; series mostly up to 57.5 µM
In short: as §1

[7] = test system: Hek293T; assay: as above; details: Gynecologic cancer cell panel viability, ATPlite luminescence, 48 h, control line for the selectivity index; series mostly up to 57.5 µM
In short: as §1

[8] = test system: JEG-3; assay: as above; details: Gynecologic cancer cell panel viability, ATPlite luminescence, 48 h; series mostly up to 57.5 µM
In short: as §1

[9] = test system: OV90; assay: as above; details: Gynecologic cancer cell panel viability, ATPlite luminescence, 48 h; series mostly up to 57.5 µM
In short: as §1

[10] = test system: SKOV3; assay: as above; details: Gynecologic cancer cell panel viability, ATPlite luminescence, 48 h; series mostly up to 57.5 µM
In short: as §1

[11] = test system: Tov-21-G; assay: as above; details: Gynecologic cancer cell panel viability, ATPlite luminescence, 48 h; series mostly up to 57.5 µM
In short: as §1

[12] = test system: Tov112D; assay: as above; details: Gynecologic cancer cell panel viability, ATPlite luminescence, 48 h; series mostly up to 57.5 µM
In short: as §1

[13] = test system: PA-1; assay: as above; details: Gynecologic cancer cell panel viability, ATPlite luminescence, 48 h; series mostly up to 57.5 µM
In short: as §1

[14] = Drug repurposing screens with cells derived from glioblastoma tumor samples (AID 1345199); details: GBM patient neurospheres viability, ATP luminescence, 48 h; also: % is scaled to controls: 0 for no effect and ±100 for the full control effect; nearly all actives have a fitted effect of over 40% in size
In short: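 Primary testing used CD133+ neurospheres from four GBM patients, seven concentrations, 48 h exposure and ATP-based viability; confirmation added three slower-growing patient lines.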

CC(C)(C)c1ccc2c(c1)CC[C@H]2NC(=O)Nc1cccc2[nH]ncc12
inactive: Potency [1] | Potency [2] | Potency [3] | Potency [4] | Potency [5] | Potency [6] | Potency [7] | Potency [8] | Potency [9] | Potency [10] | Potency [11] | Potency [12]

Nc1c(S(=O)(=O)c2ccccc2)c2nc3ccccc3nc2n1-c1ccc(F)cc1
inactive: Potency [1] | Potency [2] | Potency [3] | Potency [4] | Potency [5] | Potency [6] | Potency [7] | Potency [8] | Potency [9] | Potency [13] | Potency [11] | Potency [12]

CCC[C@@]1(CCc2ccccc2)CC(O)=C([C@H](CC)c2cccc(NS(=O)(=O)c3ccc(C(F)(F)F)cn3)c2)C(=O)O1
inactive: Potency [1] | Potency [2] | Potency [3] | Potency [4] | Potency [5] | Potency [6] | Potency [7] | Potency [8] | Potency [9] | Potency [13] | Potency [10] | Potency [11] | Potency [12] | activity, negative = cell killing ([14]; at 45.9 µM (top of the series), tumour line B) -17% | activity, negative = cell killing ([14]; at 45.9 µM (top of the series), tumour line D) -1.26% | activity, negative = cell killing ([14]; at 46.1 µM (top of the series), tumour line C) -12.2%

COc1ccccc1N1CCN(c2ncnc3n[nH]c(Br)c23)CC1
inactive: Potency [1] | Potency [2] | Potency [3] | Potency [4] | Potency [5] | Potency [7] | Potency [8] | Potency [9] | Potency [13] | Potency [10] | Potency [11] | Potency [12]

C=C1CCN([C@H](C)[C@](O)(Cn2cncn2)c2ccc(F)cc2F)CC1
inactive: Potency [1] | Potency [2] | Potency [3] | Potency [4] | Potency [5] | Potency [6] | Potency [7] | Potency [8] | Potency [9] | Potency [13] | Potency [10] | Potency [11] | Potency [12]

CCC(C)/C=C(C)/C=C/C1=CC2=C(Cl)C(=O)C(C)(OC(C)=O)C(=O)C2(O)C(OC)O1 (stereo not drawn)
inactive: Potency [1] | Potency [2] | Potency [3] | Potency [4] | Potency [5] | Potency [6] | Potency [8] | Potency [9] | Potency [13] | Potency [10] | Potency [11] | Potency [12]

Cc1c(Cl)cccc1S(=O)(=O)Nc1nc(NCCc2ccccc2)nc2c1CN(Cc1ccccc1)CC2
inactive: Potency [1] | Potency [2] | Potency [3] | Potency [4] | Potency [5] | Potency [6] | Potency [7] | Potency [8] | Potency [9] | Potency [13] | Potency [10] | Potency [11] | Potency [12]

CCOC(=O)CCNc1cc(N2CCc3ccccc3CC2)nc(-c2cccnc2)n1
inactive: Potency [1] | Potency [2] | Potency [3] | Potency [4] | Potency [5] | Potency [6] | Potency [7] | Potency [8] | Potency [9] | Potency [13] | Potency [11] | Potency [12]

O=S(=O)(N[C@H]1CCCC[C@@H]1N1CCOCC1)c1ccc(Cl)cc1
inactive: Potency [1] | Potency [2] | Potency [3] | Potency [4] | Potency [5] | Potency [6] | Potency [7] | Potency [8] | Potency [13] | Potency [10] | Potency [11] | Potency [12]

CC(C)(O)c1ccc2c(c1)ncn2-c1cccc(-c2ccccc2C#N)c1
inactive: Potency [1] | Potency [2] | Potency [3] | Potency [4] | Potency [5] | Potency [6] | Potency [7] | Potency [8] | Potency [9] | Potency [13] | Potency [11] | Potency [12]

C=CC(=O)N1CC(N2CCN(C(=O)CNc3cc(C4CC4)c(Cl)cc3O)CC2)C1
inactive: Potency [1] | Potency [2] | Potency [3] | Potency [4] | Potency [5] | Potency [6] | Potency [7] | Potency [8] | Potency [9] | Potency [10] | Potency [11] | Potency [12]
